From PubChem BioAssay AID2240 (Broad Institute, 2010) come the findings set out here.

About 100 (0.27%) of roughly 37,000 compounds were called active. Many of the other results were omitted from the sample, so actives are more common in it than they were. Unmarked numbers belong to inactive results. No stated cut-off is given here; in the data, active means inhibition above about 85%; inconclusive means no clear call, values can overlap the other calls; inactive means below about 68%.

A short description of this test: inhibitors of MITF, primary screen, MITF inhibitor project, cell-based, luminescence (AID 2240).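 Further: human melanocyte line stably carrying TRPM1 promoter luciferase reporter.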 The note with it: TRPM1 promoter luciferase, 24 h, stronger effect = higher value, concentration not given here.
What is called inhibition is the drop in the measured response relative to a control, in per cent. For `COc1ccc(C)cc1NC(=O)CSc1nc(SC)ns1`, the inhibition was 32.4%.

As to `Cc1ccc(NC(=O)c2cccc(N(C)C)c2)cc1NC(=O)c1ccc(O)cc1`, the inhibition was -40.4%.

Turning to `O=C(NCc1ccco1)c1cc(-c2cccnc2)nc2ccc(Cl)cc12`, the inhibition is -14.7%.

`O=C(NCCCn1ccnc1)c1cc2c(s1)CCCC2`: the inhibition was 1.51%.

With `C[C@@H]1CN([C@@H](C)CO)C(=O)Cc2cc(NC(=O)Cc3ccccc3)ccc2O[C@@H]1CN(C)Cc1ccc2c(c1)OCO2`, the inhibition was 4.15%.

Turning to `O=C(CN1CCOCC1)Nc1ccc(NC(=O)CN2CCOCC2)c(Cl)c1`, the inhibition is -25.8%.

For the molecule `COc1cc(NC(=S)NCCN2CCOCC2)c(OC)cc1Cl`, the inhibition was 17.1%.

For the molecule `C[C@H]1CN([C@@H](C)CO)C(=O)c2cc(NS(C)(=O)=O)ccc2O[C@@H]1CN(C)S(=O)(=O)c1ccc(Cl)cc1`, the inhibition was -7.11%.

For `C[C@@H]1CCCCO[C@H](CN(C)Cc2ccc(Cl)c(Cl)c2)[C@@H](C)CN([C@H](C)CO)C(=O)c2cc(NS(=O)(=O)c3cn(C)cn3)ccc2O1`, the inhibition was -5.53%.

Take `C[C@@H]1CN([C@H](C)CO)C(=O)c2cc(N(C)C)ccc2O[C@@H]1CN(C)S(=O)(=O)c1cn(C)cn1`: the inhibition is 0.48%.

As to `C[C@@H]1CN([C@@H](C)CO)C(=O)c2cc(NC(=O)C3CCCCC3)ccc2O[C@@H]1CN(C)Cc1ccc(C(=O)O)cc1`, the inhibition is 1.31%.

Take `C[C@@H]1CCCCO[C@@H](CN(C)C(=O)Nc2cccc3ccccc23)[C@@H](C)CN([C@H](C)CO)C(=O)c2cc(NS(C)(=O)=O)ccc2O1`: the inhibition is -18.2%.

In the case of `C[C@H]1CN([C@@H](C)CO)C(=O)c2cc(NC(=O)NC3CCCCC3)ccc2O[C@@H]1CN(C)C(=O)Nc1cccc2ccccc12`, the inhibition was 10.4%.

Consider `COc1ccc(S(=O)(=O)N(C)C[C@H]2Oc3ccc(NC(=O)C4CC4)cc3CC(=O)N([C@@H](C)CO)C[C@@H]2C)cc1`, for which the inhibition is -12.4%.

`O=C(Oc1ccc(Br)cc1)c1ccco1`: the inhibition was 16.8%.

`CCOC(=O)Cc1csc(NC(=O)c2sc3cccc(F)c3c2Cl)n1`: the inhibition is 57.6%.

`Cn1c(SCc2nc3ccccc3c(=O)[nH]2)nnc1-c1cc2ccccc2o1`: the inhibition is 17.4%.

As for `Cc1ccc2oc3c(c(=O)c2c1)C(c1ccc([N+](=O)[O-])cc1)N(CCCN1CCOCC1)C3=O` (stereo not given), the inhibition is -26.1%.

Turning to `C[C@@H]1CN([C@@H](C)CO)C(=O)c2cc(NS(=O)(=O)c3ccc(F)cc3)ccc2O[C@@H]1CN(C)C(=O)NC1CCCCC1`, the inhibition is 1.15%.

Take `C[C@H](CO)N1C[C@H](C)[C@H](CN(C)C(=O)Nc2ccc3c(c2)OCO3)Oc2ccc(NC(=O)Nc3ccccc3)cc2CC1=O`: the inhibition was -9.08%.

`O=S(=O)(NCCc1ccccc1)c1ccccc1`: the inhibition is -1.44%.

As to `C/C=C(/C)C(=O)O[C@H]1CC(C)(C)C[C@H]2C3=CCC4[C@@]5(C)CC[C@H](O[C@@H]6O[C@H](C(=O)O)[C@@H](O[C@@H]7O[C@H](CO)[C@H](O)[C@H](O)[C@H]7O[C@@H]7O[C@H](CO)[C@@H](O)[C@H](O)[C@H]7O)[C@H](O)[C@H]6O[C@@H]6O[C@@H](C)[C@H](O)[C@@H](O)[C@H]6O)C(C)(C)C5CC[C@@]4(C)[C@]3(C)[C@@H](O)[C@@H](O)[C@@]12CO` (stereo not given in full), the inhibition is 93.6% (active).

With `COc1ccc(CN(C)C[C@@H]2Oc3ccc(NS(=O)(=O)c4cn(C)cn4)cc3C(=O)N([C@@H](C)CO)C[C@H]2C)cc1`, the inhibition was -13%.

As to `O=[N+]([O-])c1ccccc1-c1ccc(CN2CCN3CCCC3C2C2CCCCC2)o1` (stereo not given), the inhibition is -7.52%.

Turning to `Oc1ccc(CN2CCCC2)c2cccnc12`, the inhibition is 40.6%.

For the molecule `COc1ccc(-c2cnc3c(-c4ccsc4)cnn3c2)cc1`, the inhibition is 26.7%.

Regarding `C[C@H](CO)N1C[C@H](C)[C@H](CN(C)C(=O)Nc2ccc(C(F)(F)F)cc2)Oc2ccc(NC(=O)Nc3ccccc3)cc2C1=O`, the inhibition was 43%.

Consider `COc1ccc(NC(=O)Nc2ccc3c(c2)CC(=O)N([C@@H](C)CO)C[C@H](C)[C@@H](CN(C)Cc2ccc4c(c2)OCO4)O3)cc1`, for which the inhibition is -13.4%.

Regarding `C[C@@H]1CN([C@@H](C)CO)C(=O)c2cccc(NC(=O)c3nc4ccccc4s3)c2O[C@@H]1CN(C)Cc1ccc(Cl)c(Cl)c1`, the inhibition is 10.3%.

Take `C=C1C(=O)O[C@H]2C3=C(C)C[C@H](OC(C)=O)C[C@]3(C)CC[C@@H]12`: the inhibition is 8.27%.

As to `Cc1cc2oc(C(=O)Nc3sc4c(c3C(=O)NCc3ccco3)CCC4)c(C)c2cc1C`, the inhibition is 0.363%.

For `CCCN(C)C[C@H]1OCCCC[C@@H](C)Oc2ccc(N(C)C)cc2C(=O)N([C@H](C)CO)C[C@@H]1C`, the inhibition is 43.3%.

Turning to `C[C@H](CO)N1C[C@H](C)[C@@H](CN(C)S(=O)(=O)c2cn(C)cn2)Oc2c(NC(=O)C3CC3)cccc2C1=O`, the inhibition is -3.68%.

Regarding `c1ccc(Cn2c3ccccc3c3nnc(SCc4ccc5nonc5c4)nc32)cc1`, the inhibition is 20.6%.

As to `CC(=O)Nc1ccc(NC(=O)CN(c2ccc(I)cc2)S(C)(=O)=O)cc1`, the inhibition was -73.1%.

Regarding `CC1(C)Cc2c(sc3ncn4nc(COc5ccc(Cl)cc5)nc4c23)C(C)(C)N1`, the inhibition was 6.06%.

As to `O=C(CCn1nc(-c2ccc(Cl)cc2)c2ccccc2c1=O)Nc1ccc(Br)cc1`, the inhibition was -0.695%.

`C[C@H]1CN([C@@H](C)CO)C(=O)Cc2cc(NS(=O)(=O)c3ccc(Cl)cc3)ccc2O[C@H]1CN(C)S(C)(=O)=O`: the inhibition was 0.52%.

For `C[C@@H]1CN([C@H](C)CO)C(=O)c2cc(NS(=O)(=O)c3cccs3)ccc2O[C@@H]1CN(C)Cc1ccc(C(F)(F)F)cc1`, the inhibition is -1.87%.

As for `Cc1cc([N+](=O)[O-])nn1CC(=O)NC(C)C`, the inhibition was 8.94%.

In the case of `C[C@@H]1CN([C@H](C)CO)C(=O)c2cc(NC(=O)NC3CCCCC3)ccc2O[C@@H]1CN(C)S(C)(=O)=O`, the inhibition was 1.34%.

Turning to `CCCCn1c(O)c(C#N)c(C)cc1=O`, the inhibition is -16.6%.

Take `C[C@@H]1CN([C@H](C)CO)C(=O)c2cc(NS(=O)(=O)c3cn(C)cn3)ccc2O[C@H]1CN(C)S(=O)(=O)c1ccc(Cl)cc1`: the inhibition is -0.174%.

With `C[C@H]1CN([C@@H](C)CO)C(=O)Cc2cc(NC(=O)C3CC3)ccc2O[C@H]1CN(C)C(=O)Nc1ccc(C(F)(F)F)cc1`, the inhibition was -4.89%.

Regarding `CCCC1CCC(c2ccc(OC(=O)c3ccco3)cc2)CC1` (stereo not given), the inhibition was -3.57%.

Regarding `Cc1nn(-c2ccccc2)c(CC(C)(C)C(=O)O)c1C(=O)O`, the inhibition was -5.62%.

For the molecule `Nc1cc(N)nc(SCC(=O)c2ccc(Br)cc2)n1`, the inhibition was -22.1%.

Consider `C[C@@H]1CN([C@H](C)CO)C(=O)c2cccc(NS(=O)(=O)c3ccc(Cl)cc3)c2O[C@@H]1CN(C)C(=O)Nc1cccc2ccccc12`, for which the inhibition is 38.8%.

For `O=C(c1ccc(NCc2cccnc2)c([N+](=O)[O-])c1)N1CCCCC1`, the inhibition was 6.72%.

Turning to `COC(=O)c1scc(S(=O)(=O)C(C)(C)C)c1-n1cccc1`, the inhibition is 3.33%.

`CS(=O)(=O)N(CC(=O)Nc1ccc(Br)cc1)c1cc(Cl)c(Cl)cc1Cl`: the inhibition was -6.97%.

On to `C[C@H](CO)N1C[C@H](C)[C@H](CN(C)Cc2ccc(-c3ccccc3)cc2)Oc2ccc(NS(=O)(=O)c3ccccc3)cc2C1=O`, for which the inhibition is 0.813%.

With `O=C1c2ccccc2S(=O)c2ccccc2S(=O)(=O)N1Cc1ccccc1` (stereo not given), the inhibition was 46.6%.

Turning to `C/C=C(/C)C(=O)O[C@H]1CC(C)(C)C[C@H]2C3=CCC4[C@@]5(C)CC[C@H](O[C@@H]6O[C@H](C(=O)O)[C@@H](O[C@@H]7O[C@H](CO)[C@H](O)[C@H](O)[C@H]7O[C@@H]7O[C@H](CO)[C@@H](O)[C@H](O)[C@H]7O)[C@H](O)[C@H]6O[C@@H]6O[C@@H](C)[C@H](O)[C@@H](O)[C@H]6O)C(C)(C)C5CC[C@@]4(C)[C@]3(C)[C@@H](OC(C)=O)[C@@H](O)[C@@]12COC(C)=O` (stereo not given in full), the inhibition is 50.5%.

In the case of `COC(=O)c1c(-c2cccnc2)csc1NC(=O)c1cc(-c2ccc(C)o2)nc2ccccc12`, the inhibition was -34.4%.

As to `C[C@H](CO)N1C[C@H](C)[C@H](CN(C)C(=O)Nc2cccc3ccccc23)Oc2ccc(NS(C)(=O)=O)cc2C1=O`, the inhibition was 4.6%.

On to `O=C(CCCN1C(=O)c2ccccc2C1=O)Nc1cccc2c1CCCC2`, for which the inhibition is -8.57%.

Regarding `C[C@H](CO)N1C[C@H](C)[C@H](CN(C)S(=O)(=O)c2cn(C)cn2)Oc2ccc(NS(=O)(=O)c3ccccc3)cc2C1=O`, the inhibition is -1.93%.

As for `C[C@@H]1CN([C@@H](C)CO)C(=O)c2cc(NC(=O)CCN3CCOCC3)ccc2O[C@@H]1CN(C)S(=O)(=O)c1ccccc1`, the inhibition was -5.16%.

With `C[C@@H]1CN([C@@H](C)CO)C(=O)c2cc(NC(=O)CCCN(C)C)ccc2O[C@@H]1CN(C)Cc1ccncc1`, the inhibition was 4.25%.

With `COc1ccc(S(=O)(=O)Nc2ccc3c(c2)C(=O)N([C@@H](C)CO)C[C@@H](C)[C@@H](CN(C)S(C)(=O)=O)O3)cc1`, the inhibition is 2.87%.

For `CCSC1=C(C#N)C(=O)NCS1`, the inhibition was -7.65%.

For the molecule `O=C1Cc2ccc(F)cc2CC1C1=Cc2ccc(F)cc2CC1` (stereo not given), the inhibition is 5.98%.

Regarding `CC(C)NC(=O)Nc1ccc2c(c1)C(=O)N([C@@H](C)CO)C[C@H](C)[C@H](CN(C)S(=O)(=O)c1cccs1)O2`, the inhibition is -11.3%.

With `Cc1noc(C)c1S(=O)(=O)N(C)C[C@H]1Oc2ccc(NC(=O)CCN3CCOCC3)cc2CC(=O)N([C@H](C)CO)C[C@H]1C`, the inhibition is 10.6%.

In the case of `C[C@@H]1CN([C@@H](C)CO)C(=O)Cc2cc(NC(=O)Cc3ccccc3)ccc2O[C@@H]1CN(C)Cc1ccc(Oc2ccccc2)cc1`, the inhibition is 41.7%.

Consider `C[C@H](CO)N1C[C@H](C)[C@H](CN(C)CC2CCCCC2)Oc2ccc(NC(=O)C3CCCCC3)cc2C1=O`, for which the inhibition was -9.78%.

`C[C@H](CO)N1C[C@H](C)[C@H](CN(C)C(=O)Nc2ccccc2)Oc2c(NC(=O)Nc3ccc(C(F)(F)F)cc3)cccc2C1=O`: the inhibition was 21.9%.

On to `COc1ccc(CCNc2nc(-c3cccc(NC(C)=O)c3)cs2)cc1OC`, for which the inhibition was 15.8%.

Regarding `CC1OC(OC2C(OC3C(O[C@H]4CC[C@@]5(C)C(CC[C@]6(C)C5CC=C5[C@@H]7CC(C)(C)C[C@@H](O)[C@]7(C)CC[C@]56C)C4(C)C)OC(C(=O)O)C(O)C3O)OC(CO)C(O)C2O)C(O)C(O)C1O` (stereo not given in full), the inhibition is -6.6%.
